From PubChem
Pol iota inh: DNA polymerase iota (human) inhibition | Q9UNA4 | Pol iota fluorescent replication assay, 10 min | Potency, µM (series often up to 115 µM), inactives show at the top dose activity, negative = inhibition, most hits filed as inhibitors | actives 1% (n = 390,000) | AID 588590
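Pol iota at 10 nM preincubated 15 min with compounds at room temperature; reaction started with fluorescent substrate, 50 nM final. Fluorescence read kinetically at 0 and 10 min; buffer-only wells as negative control.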
Pol kappa inh: DNA polymerase kappa (human) inhibition; AID 588579; purified Pol kappa, fluorescent DNA synthesis assay, 10 min; Potency, µM (series often up to 107 µM), without a hit: top-dose activity, negative = inhibition, hits mostly inhibitors; Q9UBT6; actives 0.53% (n = 400,000); also: % is scaled to controls: 0 for no effect and ±100 for the full control effect
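Here, compound and 10 nM enzyme are combined for 15 min at room temperature; adding 50 nM substrate (final) starts DNA synthesis, tracked by fluorescence at 0 and 10 min against buffer-only wells.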
FEN1 inhibitor: human FEN1 inhibition; actives 0.35% (n = 390,000); P39748; Potency, µM (series often up to 114 µM), for the others: top-dose activity change, negative = inhibition, hits mostly inhibitors; Recombinant FEN1 flap cleavage, fluorescence, 15 min; AID 588795; also: % is scaled to controls: 0 for no effect and ±100 for the full control effect; nearly all actives have a fitted effect of over 65% in size
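Compounds are tested as a concentration series against 10 nM FEN1; after a 15 min room-temperature preincubation, 50 nM substrate starts cleavage, with plate reads at 0 and 15 min. Normalized responses are fitted by a Hill equation.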
Pol eta inh: blocks human DNA polymerase eta activity | Q9Y253 | actives 1.2% (n = 390,000) | Potency, µM (highest dose often 114 µM), for inactives: at the top dose activity change, negative = inhibition, hits mostly inhibitors | recombinant Pol eta, fluorescent DNA replication assay; also: % is scaled to controls: 0 for no effect and ±100 for the full control effect
Target sequence (Q9Y253 whole entry, looked up): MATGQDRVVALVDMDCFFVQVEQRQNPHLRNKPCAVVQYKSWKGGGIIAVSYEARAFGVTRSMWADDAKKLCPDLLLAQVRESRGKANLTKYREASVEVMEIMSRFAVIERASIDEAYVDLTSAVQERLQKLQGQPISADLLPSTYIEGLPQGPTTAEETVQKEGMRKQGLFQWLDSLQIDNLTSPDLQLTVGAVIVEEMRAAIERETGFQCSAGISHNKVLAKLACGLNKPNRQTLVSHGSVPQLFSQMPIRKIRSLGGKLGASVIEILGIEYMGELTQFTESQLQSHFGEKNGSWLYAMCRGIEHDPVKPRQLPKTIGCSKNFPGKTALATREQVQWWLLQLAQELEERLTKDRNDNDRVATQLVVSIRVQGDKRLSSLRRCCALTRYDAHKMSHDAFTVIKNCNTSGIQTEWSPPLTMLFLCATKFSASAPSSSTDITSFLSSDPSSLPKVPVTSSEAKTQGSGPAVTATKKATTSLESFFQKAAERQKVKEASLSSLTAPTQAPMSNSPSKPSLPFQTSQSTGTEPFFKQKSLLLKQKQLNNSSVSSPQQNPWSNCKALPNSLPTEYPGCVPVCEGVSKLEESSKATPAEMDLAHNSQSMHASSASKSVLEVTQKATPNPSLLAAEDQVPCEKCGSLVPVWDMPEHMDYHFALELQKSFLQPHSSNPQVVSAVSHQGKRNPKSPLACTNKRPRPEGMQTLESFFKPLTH
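Pol eta (10 nM) was preincubated with compounds for 15 min at room temperature, after which fluorescent replication substrate (50 nM final) was added to start the reaction. Fluorescence was read kinetically at 0 and 10 min.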
WRN inhibitor: inhibitors of human WRN helicase; Q14191; WRN helicase unwinding, fluorescent forked duplex, kinetic; Potency, µM (top dose mostly 114 µM), for inactives: top-dose activity change, negative = inhibition, hits mostly inhibitors; actives 0.46% (n = 360,000); also: % is scaled to controls: 0 for no effect and ±100 for the full control effect; nearly all actives have a fitted effect of over 55% in size
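Kinetic red-fluorescence monitoring (525/598 nm) tracks WRN helicase activity after 100 nM fluorophore-quencher forked duplex and 2 mM ATP are added to 20 nM enzyme pretreated 15 min at room temperature with compound.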
POLB inh: DNA polymerase beta (human) inhibition; P06746; actives 1.3% (n = 340,000); Potency, µM (series often up to 114 µM), inactives show top-dose activity change, negative = inhibition, usual class: inhibitors; Pol beta primer extension/strand displacement, fluorescence kinetic; also: % is scaled to controls: 0 for no effect and ±100 for the full control effect
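Kinetic readout of DNA synthesis with strand displacement by Pol beta. Compound and 10 nM enzyme sit 15 min at room temperature; 50 nM substrate starts the reaction, read immediately and at 10 min.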
Starred values were filed as active, the others as inactive; ? = inconclusive; nt = not tested or not shown; [ ] = another dose, or the depositor's remark. The list is not random: actives were taken first. Their share in the collection is about 2.4%. Calls follow the shape of the dose curve; as a rule, active = well fitted curve in the direction sought with a large enough effect; inconclusive = small, poorly fitted or top-dose-only effect, or another doubt; inactive = no such curve, though single readings can be large; an effect the other way counts as inactive or inconclusive. Potency is read from the fitted curve at half-maximal effect.

SMILES | Pol iota inh | Pol kappa inh | FEN1 inhibitor | Pol eta inh | WRN inhibitor | POLB inh
S=c1[nH]nc(-c2ccco2)n1/N=C/C=C/c1ccccc1 | 8.4% | 4.2% | -0.3% | -20.9% | -9.4% | 12.7%
CCc1nc(Oc2cccc(F)c2)c2oc3ccccc3c2n1 | 22.6% | -3.0%[60.1 µM] | -0.5% | -16.8% | nt | -0.6%
O=C1NC(=S)N/C1=C/c1cccn1-c1ccc([N+](=O)[O-])cc1 | 56.2µM* | ? | -18.7% | ? | -6.8% | 7.94µM*
Cc1ccc(C(=O)Oc2coc(CSc3nnc(NC(=O)c4cccs4)s3)cc2=O)cc1 | ? | ? | -16.0% | ? | -13.1%[11.6 µM] | 25.1µM*
O=C1c2ccccc2C(=O)c2c([N+](=O)[O-])ccc(O)c21 | 50.1µM* | -36.3% | ? | 31.6µM* | ? | ?
C/C=C\C=C/C(=O)Nc1cccc(C2=NOC3(C2)C[C@H](C(N)=O)N(C(=O)Cc2ccc([N+](=O)[O-])cc2)C3)c1 (some centres not stated) | 25.1µM* | -10.4% | -17.2% | -16.4% | -13.3% | -8.3%
O=C(Nc1ccc2oc(-c3cc(Br)ccc3Cl)nc2c1)c1cc2ccccc2o1 | 53.0% | -2.7% | -7.4% | ? | nt | 2.82µM*
CCn1c(CSc2nnc3ccccn23)nc2cc(C(=O)O)ccc21 | -19.7% | -9.4% | 50.1µM* | ? | 37.3%[57.1 µM] | ?
COc1ccc(Cn2c(=O)n(-c3ccc(F)c(Cl)c3)c(=O)c3c2c2cc(OC)ccc2n3C)cc1 | 29.3% | -6.0% | 0.6% | -14.4% | nt | 1.7%
COc1ccc(-c2nnc(SCC(=O)Oc3cc(C)ccc3C)o2)cc1 | 13.6% | -3.8% | -9.4% | -8.8% | nt | 13.9%
CN(C)c1ccc(-c2nc3cnccn3c2Nc2cccc(C(F)(F)F)c2)cc1 | 18.6% | -13.9% | 14.3% | -9.4% | nt | 15.5%
CCOCCCNC(=O)c1cc2c(-c3ccc(Cl)cc3)nn(C)c2s1 | 6.5% | -8.8% | -13.3% | -8.9% | -7.6% | 3.8%
CNc1cc(C(=O)O)nc2ccccc12 | ? | -24.2% | -1.5% | nt | nt | nt
O=C(CSc1nc2c(cnn2-c2ccc(F)cc2)c(=O)[nH]1)Nc1ccccc1C(F)(F)F | ? | -11.8% | -13.7% | -8.6% | nt | 7.94µM*
CS(=O)(=O)c1ccc(/C=C2\C=Cc3ccccc32)cc1 | -6.8% | -9.5% | -24.7% | nt | nt | nt
C[C@@H]1C(=O)O[C@H]2[C@H](O)[C@@]34[C@H]5CC(C(C)(C)C)[C@]36[C@H](OC(=O)[C@H]6O)O[C@]4(C(=O)O5)[C@@]12O (some centres not stated) | nt | -16.8%[60.1 µM] | nt | nt | nt | nt
COC1=CC(=O)c2ccccc2C1=O | 14.1µM* | 9.9% | 10µM* | ? | 11.7% | nt
Cc1ccc(S(=O)(=O)/N=C2\C=C(NS(=O)(=O)c3ccccc3)C(=O)c3ccccc32)cc1 | ? | -12.7% | ? | ? | ? | nt
Nc1ccc2c(c1)C/C(=C/c1ccco1)C2=O | ? | -20.4% | -23.8% | ? | -34.4% | 5.62µM*
CC(=O)NS(=O)(=O)c1ccc(NC(=O)/C=C/c2ccco2)cc1 | 62.4% | -14.6% | 7.5% | -0.7% | -10.1% | ?
COc1cccc(OCC(=O)NNC(=O)c2ccc(-c3ccccc3)cc2)c1 | ? | -13.6% | 10.2% | -15.5% | -10.3% | 79.4µM*
CC(=O)c1ccc(NC(=O)c2c3c(nc4ccccc24)C(=O)N(C2CCCCC2)C3)cc1 | -2.2% | -6.9% | 14.5% | -0.5% | nt | 2.8%
CCOc1ccc(/C=C2/SC(=O)NC2=S)cc1 | 89.1µM* | ? | ? | -20.9% | ? | ?
CCC1Sc2ccc(S(=O)(=O)Nc3cc(OC)cc(OC)c3)cc2NC1=O (configuration not stated) | 13.0% | 1.5% | 8.7% | -9.1% | -10.2% | 24.6%
COc1cccc(CNC(=O)COCc2cc(-c3ccc4c(c3)OCO4)on2)c1 | 7.7% | -2.4% | -12.6% | -9.3% | nt | 29.7%
SMILES | Pol iota inh | Pol kappa inh | FEN1 inhibitor | Pol eta inh | WRN inhibitor | POLB inh
Nc1ccc(O)cc1 | 7.08µM* | 89.1µM* | ? | nt | nt | nt
COc1cccc(COCCN2CCN(S(=O)(=O)c3ccccc3)CCC2=O)c1 | 10.9% | 8.0% | -4.9% | nt | nt | nt
O=C(O)/C(=C\c1ccco1)NC(=O)c1ccc(Br)o1 | ? | -28.6% | -7.6% | 20µM* | -15.7%[11.6 µM] | nt
CC(CNC(=O)c1cc2ccccn2n1)c1ccccc1 (configuration not stated) | 28.6% | -5.1% | 5.9% | -9.6% | nt | -1.7%
O=C(Nc1cc(F)ccc1F)N1CCC(CN2CCCC2)CC1 | 7.8% | -5.0% | 18.8% | 6.5% | nt | -1.0%
CCNc1nc(Cl)nc(-c2cn(-c3ccccc3)c3ccccc23)n1 | -18.0% | -7.9% | 9.2% | 2.8% | -1.3% | 79.4µM*
COC(=O)c1ccc(-n2c(C)cc(C(=O)CCl)c2C)cc1 | 12.6µM* | -5.1% | 16.0% | ? | -10.4%[57.1 µM] | -10.8%
O=C(N/N=C/c1ccncc1)c1cc(-c2ccc(Br)s2)[nH]n1 | ? | -21.4% | -21.5% | 79.4µM* | 2.0%[11.6 µM] | 22.4µM*
COc1ccc(NC(=O)NNC(=O)COc2ccc([N+](=O)[O-])c(C)c2)cc1OC | 33.5% | -4.0% | 1.8% | -15.7% | -17.0% | 50.1µM*
CN(C)C1C(=O)C(C(N)=O)=C(O)[C@@]2(O)C(=O)C3=C(O)c4c(O)ccc(Cl)c4C(O)[C@H]3C[C@@H]12 (some centres not stated) | nt | -13.9%[60.1 µM] | nt | nt | nt | nt
O=C(Nc1ccc(F)cc1)C(=O)C1C(=O)Nc2ccccc21 (configuration not stated) | 89.1µM* | 7.3% | -20.4% | -19.2% | -4.4% | 56.4%
CCOc1ccc(NC(=S)Nc2ccc3nsnc3c2)cc1 | 10µM* | -3.7% | -30.8% | 22.4µM* | -4.9%[11.6 µM] | ?
COc1ccc(C(=O)COC(=O)c2ccc(Cl)nc2)c(OC)c1 | 39.8µM* | -25.7% | 4.2% | ? | -26.1% | nt
O=C(COc1c(Br)cc(Br)c2cccnc12)Nc1ccccc1F | -27.5% | -30.1% | -3.6% | ? | -6.8% | 4.47µM*
O=C(NN=C1CCCC1)c1cccc(O)c1 | 14.4% | -5.4% | 18.3% | 7.3% | 8.6% | 21.9%
CCCN1CNc2c(c(=O)[nH]c(=S)n2CCC(C)C)C1 | -0.9% | -5.5% | -5.4% | nt | nt | nt
S=c1[nH]nc(COc2ccccc2)n1/N=C/C=C/c1ccco1 | ? | ? | -33.9% | 28.2µM* | -34.8% | 20µM*
